The source of these data is ChEMBL document CHEMBL3433997, “St. Jude Leishmania screening dataset” (2016).

SMILES strings stand for the structures.

Holding throughout (format): functional
The target of experiment [1] is Solute carrier family 2, facilitated glucose transporter member 1 (Homo sapiens) (UniProt P11166). Briefly: ST_JUDE_LEISH: Cytotoxicity at 2uM final concentration against transgenic Leishmania Mexicana promastigotes LmGLUT1 that are glucose transport deficient and complemented with the human glucose transporter GLUT1. Activity is measured by DNA content using SYBR green in vitro.
Solute carrier family 2, facilitated glucose transporter member 1 (Homo sapiens), sequence (P11166 whole entry): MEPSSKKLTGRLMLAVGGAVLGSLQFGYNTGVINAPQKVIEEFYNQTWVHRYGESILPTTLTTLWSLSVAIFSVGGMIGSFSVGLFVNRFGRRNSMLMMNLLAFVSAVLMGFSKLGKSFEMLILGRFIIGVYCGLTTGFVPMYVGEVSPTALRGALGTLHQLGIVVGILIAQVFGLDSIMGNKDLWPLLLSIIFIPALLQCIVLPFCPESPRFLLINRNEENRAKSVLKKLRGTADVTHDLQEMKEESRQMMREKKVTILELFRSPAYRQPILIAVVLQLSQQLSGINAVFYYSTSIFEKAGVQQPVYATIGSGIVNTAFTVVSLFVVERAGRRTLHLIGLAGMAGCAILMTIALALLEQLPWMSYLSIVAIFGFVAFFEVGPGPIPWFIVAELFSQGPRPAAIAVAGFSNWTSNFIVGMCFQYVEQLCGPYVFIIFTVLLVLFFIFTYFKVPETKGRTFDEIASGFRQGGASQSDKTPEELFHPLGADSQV

Experiment [2] concerns the target Hexose transporter 1 (Plasmodium falciparum) (UniProt O97467). Briefly: ST_JUDE_LEISH: Cytotoxicity at 2uM final concentration against transgenic Leishmania Mexicana promastigotes LmPfHT that are glucose transport deficient and complemented with the Plasmodium falciparum hexose transporter. Activity is measured by DNA content using SYBR green in vitro.
Experiment [3] deals with Glucose transporter (Leishmania mexicana) (UniProt O61059). Briefly: ST_JUDE_LEISH: Cytotoxicity at 2uM final concentration against transgenic Leishmania Mexicana promastigotes LmGT2 that are glucose transport deficient and complemented with the L. Mexicana glucose transporter 2. Activity is measured by DNA content using SYBR green in vitro.

As to `CC(C)C[C@H](NC(=O)[C@H](Cc1ccccc1)N(C[C@H](Cc1ccccc1)NC(=O)OC(C)(C)C)C(=O)C(F)(F)F)C(=O)NC1CCN(Cc2ccccc2)CC1`, the figures for the inhibition in experiment [1], in experiment [2] and in experiment [3] were 5.24%, 5.7% and 4.2%, respectively.
For `C=CCn1c(SCc2c(C)noc2C)nc2scc(-c3cccs3)c2c1=O`, in that order: 0.98%, 0.21% and -5.13%.
For `CCN(CC)CCN(Cc1ccc(-c2ccc(C(F)(F)F)cc2)cc1)C(=O)Cn1c(CCc2cccc(F)c2F)nc(=O)c2ccccc21`, in that order: 1.51%, 0.95% and 1.67%.
For `O=C(/C=C/c1ccc(Cl)c(Cl)c1)NCCCCCN1CCCC(CNC(=O)c2sc3ccccc3c2Cl)C1` (centres undefined), in that order: -1.59%, -2.38% and 1.79%.
In the case of `COc1cc(Cc2cnc(N)nc2N)c2c(c1OC)OC(C)(C)C=C2`, the inhibition in experiment [1] came out at 4.17%; in experiment [2] it was 5.13%; in experiment [3], 4.87%.
For `Cc1cccc2nc(-c3cccc(-c4cccc(NC(=O)Nc5ccc(F)c(F)c5F)c4)c3)[nH]c12`, in that order: 1.75%, 2.51% and 2.44%.
For `COC(=O)c1ccc2nc(-c3ccc(C(=O)NCc4ccc(Cl)c(Cl)c4)cc3)[nH]c2c1`, in that order: 3.81%, 3.6% and 3.51%.
In the same order, the values of `CN/C(=N\O)NCCN(C)C` are 3.01%, 4.18% and 3.91%.
For the compound `Cc1cc(N[C@@H](Cc2ccccc2)C(=O)Nc2ccccc2)nc(NCCc2ccc(F)cc2)n1`, the inhibition is 3.66% in experiment [1], 3.68% in experiment [2] and 1.86% in experiment [3].
For `O=C(Cn1c(CCc2cccc(F)c2F)nc(=O)c2ccccc21)N(CCCN1CCCCC1)Cc1ccc(-c2ccc(C(F)(F)F)cc2)cc1`, in that order: 2.28%, 3.25% and 1.99%.
In the case of `COc1cc2cc(Cc3cnc(N)nc3N)ccc2c(OC)c1OC`, the inhibition in experiment [1] was 0.96%; in experiment [2] it was -0.27%; in experiment [3], 1.56%.
Regarding `COc1cccc(CN2CCCC(COC(c3ccc(F)cc3)c3ccc(F)cc3)C2)c1O` (centres undefined), the inhibition in experiment [1] is 0.95%; in experiment [2], 1.89%; in experiment [3] it was -0.91%.
For `CN1CCN(c2cc3c(Nc4ccc5c(cnn5Cc5ccccc5)c4)ncnc3cn2)CC1`, in that order: 1.33%, 2.08% and 2.17%.
For `Cc1c(S(=O)(=O)Nc2ccc3nccc(N4CCN[C@H](C)C4)c3c2)sc2ccc(Cl)cc12`, the values for the inhibition in experiment [1], in experiment [2] and in experiment [3] were -0.53%, 0.48% and -2.96%, respectively.
In the same order, the values of `C=CCNC(=O)C(C)c1ccc2cc(OC)ccc2c1` (centres undefined) are 0.71%, 0.77% and -0.06%.
For `CCN(CC)CC(O)CNc1c2ccc([N+](=O)[O-])cc2nc2cc(OC)c(OC)cc12` (centres undefined), in that order: 69%, 71.7% and 42%.
For `O=C(Nc1ccc(N2CCN(Cc3ccccc3Cl)CC2)cc1)c1ccc([N+](=O)[O-])o1`, in that order: 71.5%, 51.2% and 11.1%.
Turning to `Cc1ccnc(NC(c2ccc(Cl)c([N+](=O)[O-])c2)c2ccc3cccnc3c2O)c1` (centres undefined), the inhibition in experiment [1] was 0.43%; in experiment [2] it was -0.87%; in experiment [3] it was -1.39%.
For `CCc1cc2c3c(N)nc(N)nc3ccc2n1C(C)(C)C`, in that order: 96%, 94.4% and 78.4%.
Consider `O=C(NC1CCC1)C1CCN(C(c2ccccc2)c2cc(F)cc(F)c2)CC1` (centres undefined), for which the results for the inhibition in experiment [1], in experiment [2] and in experiment [3] were 6.73%, 7.32% and 6.61%, respectively.
In the same order, the values of `COc1ccc(NC(=O)/C=C/c2ccccc2Cl)cc1OCCN1CCC(NC2CC2)CC1` are 8.25%, 5.69% and 4.32%.
In the same order, the values of `O=C(/C=C/c1cc(C(F)(F)F)ccc1F)NCCCCCN1CCC(c2c[nH]c3ccccc23)CC1` are 0.77%, 1.47% and 0.28%.
For `O=C(Nc1ccccc1)NC1CCN(CCC2(c3ccc(Cl)c(Cl)c3)COCN(C(=O)c3ccccc3)C2)C1` (centres undefined), in that order: 4.31%, 4.43% and 4.63%.
As for `CC(C)CC(=O)N1CCNC[C@@H]1C(=O)NCc1ccc(Cl)c(Cl)c1`, the inhibition in experiment [1] was 2.93%; in experiment [2], 1.04%; in experiment [3], 3.02%.
In the same order, the values of `Cc1cccc(C)c1N1CCN(C2CCC(NC(=O)/C=C/c3ccccc3)CC2)CC1` (centres undefined) are 1.7%, 1.21% and 1.49%.
On to `Cc1ccccc1C1CCN(C2CCC(NC(=O)C3=Cc4cc(Cl)ccc4OC3)CC2)CC1` (centres undefined), for which the inhibition is -3.31% in experiment [1], 2.37% in experiment [2] and 1.59% in experiment [3].
In the same order, the values of `Fc1ccc2cc(C=Cc3ccncc3)[nH]c2c1` are 2.24%, 4.09% and 0.56%.
In the same order, the values of `Cc1cc(C)c2ncc(C(=O)O)c(O)c2c1` are 2.75%, 3.7% and 3.9%.
In the same order, the values of `CCCCCCCCOc1c(OCC)cc(Cc2cnc(N)nc2N)cc1OCC` are 13.7%, 7.75% and 2.94%.
Turning to `O=C(Nc1ccc(-c2cccc(-c3nc4ccccc4[nH]3)c2)cc1)NC1CC1c1ccccc1` (centres undefined), the inhibition in experiment [1] was 1.87%; in experiment [2], 1.77%; in experiment [3] it was -0.17%.
For `CC(C)CCN1CCC(Oc2ccc(NC(=O)c3ccsc3)cc2Cl)CC1`, the inhibition in experiment [1] is -0.7%; in experiment [2] it was 1.67%; in experiment [3], 1.45%.
For `CCCCOC(=O)c1ccc(Nc2cc(C)nc3ccc(OC)cc23)cc1`, in that order: 14.7%, 12.5% and 6.35%.
For the compound `O=[N+]([O-])c1ccc(Nc2nc(N/N=C/c3cc(Cl)cc(Cl)c3O)nc(Nc3ccccc3)n2)cc1`, the values for the inhibition in experiment [1], in experiment [2] and in experiment [3] were 2.04%, 2.61% and 2.65%, respectively.

Usually inhibition stands for the relative decrease from the control value, in per cent.
